From ChEMBL document CHEMBL1857833, “Screening and optimization of specific chemical series against human African Trypanosomiasis (HAT)”
Where “and” joins values, the source holds several entries; their conditions need not be identical. Equal values may be shown once. Among all 4,400 compounds or so, about 390 (8.9%) showed an effect of 50% or more. The sample as a whole holds a higher share of strong results than the screen did.

Tested on: Trypanosoma brucei
Test: DNDI: Inhibition of Human African Trypanosomiasis, SBRI 427, in vitro at 2 ug.mL-1
Format: functional

| SMILES | % inhibition |
| --- | --- |
| COc1ccc(Oc2nc(C)ccc2/C(=N/O)NCc2cc(F)ccc2F)cc1 | 15% |
| COc1cccc(-c2nc(CNCc3ccc(C(C)(C)C)cc3)co2)c1 | 5% |
| CCCC(C)NCc1coc(-c2ccccc2Br)n1 (configuration not stated) | -7% |
| O/N=C(/c1cccnc1Oc1ccccc1OCc1ccccc1)N1CCOCC1 | -16% |
| COc1ccc(Oc2ncccc2/C(=N/O)N2CCC3CCCCC3C2)cc1 (configuration not stated) | -2% |
| CN(/C(=N\O)c1cccnc1Oc1ccc(-n2cncn2)cc1)C1CCCCC1 | 14% |
| C#CCN(C)Cc1coc(-c2ccc(C)cc2)n1 | -1% |
| COc1cc2c(cc1OC)C(C(C)C)N(Cc1coc(-c3ccc(F)cc3)n1)CC2 (configuration not stated) | 5% |
| Clc1ccccc1-c1nc(CNC(c2ccccc2)c2ccccc2)co1 | 6% |
| CCC(CC)N/C(=N\O)c1cccnc1Oc1ccccc1OC | 76% |
| O=[N+]([O-])c1ccc(N2CCN(Cc3coc(-c4cccc(F)c4)n3)CC2)cc1 | -6% |
| O/N=C(\NC1CCc2ccccc21)c1cccnc1Oc1ccc(F)cc1Cl (configuration not stated) | 9% |
| Cc1ccc(/C(=N/O)NCC2CCCO2)c(Oc2ccc(F)c(F)c2)n1 (configuration not stated) | 8% |
| Brc1ccccc1-c1nc(CNCc2ccccc2)co1 | 11% |
| CC1CC(N/C(=N\O)c2cccnc2Oc2ccc(F)c(Cl)c2)CC(C)(C)C1 (configuration not stated) | 100% |
| C=CCN(CC=C)Cc1coc(-c2ccc(OC)cc2)n1 | 1% |
| CCOc1ccc(-c2nc(CNc3ccc(OC)cc3)co2)cc1 | -21% |
| Cc1ccccc1-c1nc(CN(C)C2CCN(Cc3ccccc3)C2)co1 (configuration not stated) | 8% |
| CC1CC(N/C(=N\O)c2ccnc(Oc3cc(Cl)ccc3Cl)c2)CC(C)(C)C1 (configuration not stated) | 9% |
| Cc1ccccc1CN/C(=N\O)c1cccnc1OCC(C)C | 11% |
| Fc1cccc(-c2nc(CNCc3cccnc3)co2)c1 | 17% |
| O/N=C(\Nc1ccccc1)c1cccnc1OCc1ccccc1 | 77% |
| Cc1ccc(/C(=N/O)N2CCSCC2)c(Oc2ccc3ccccc3c2)n1 | 12% |

| SMILES | % inhibition |
| --- | --- |
| Cc1ccc(C)c(N2CCN(Cc3coc(-c4ccc(O)cc4)n3)CC2)c1 | 9% |
| C=CCc1ccc(Oc2nc(C)ccc2/C(=N/O)NCc2ccc(OC)cc2)c(OC)c1 | 22% |
| CCCN(CCC)Cc1coc(-c2cccs2)n1 | 22% |
| Cc1ccc(Oc2cc(/C(N)=N/O)ccn2)c2c1CCC2 | 16% |
| CCOc1ccccc1-c1nc(CN2CCCCC2)co1 | -1% |
| Clc1ccccc1-c1nc(CN2CC=CCC2)co1 | 14% |
| COc1ccc(Oc2ncccc2/C(=N/O)NCc2ccccc2C)cc1 | 85% |
| CC(NCc1coc(-c2ccc(Cl)cc2Cl)n1)C(C)(C)C (configuration not stated) | 55% |
| CCOc1ccccc1CN/C(=N\O)c1ccc(C)nc1Oc1cc(Cl)ccc1Cl | 26% |
| O/N=C(\NCc1ccccn1)c1ccnc(Oc2cccc(F)c2)c1 | -2% |
| CCOc1ccccc1-c1nc(CN(C)C(C)c2ccccc2)co1 (configuration not stated) | 8% and 1% |
| COc1ccccc1CN/C(=N\O)c1ccc(C)nc1Oc1cc(Cl)ccc1Cl | 100% |
| CN(Cc1coc(-c2cccc(F)c2)n1)Cc1cccc2ccccc12 | -3% |
| CC(C)c1nccn1Cc1coc(-c2ccc(C(F)(F)F)cc2)n1 | -2% |
| COc1ccc(Oc2nc(C)ccc2/C(=N/O)NCCN2CCCC2)cc1 | -2% |
| CC1CCC(N/C(=N\O)c2cccnc2Oc2ccc(F)cc2Cl)CC1 (configuration not stated) | 95% |
| CC(C)c1ccc(N/C(=N\O)c2ccnc(Oc3ccc(F)c(Cl)c3)c2)cc1 | 0% |
| CCOc1ccccc1-c1nc(CN(CCC#N)CC2CCCO2)co1 (configuration not stated) | -20% |
| CC(C)c1cccc(Oc2cc(/C(=N/O)N3CCC=N3)ccn2)c1 | 53% |
| C#CC1(NCc2coc(-c3ccccc3Cl)n2)CCCCC1 | -12% |
| Cc1ccc(Oc2ccc(/C(=N/O)NCc3cccs3)cn2)c(C)c1 | 21% |
| c1ccc2c(-c3nc(CNCCCn4ccnc4)co3)cccc2c1 | 54% |
| O/N=C(\NCc1ccccc1)c1cccnc1Oc1cc(Cl)ccc1Cl | 100% |

| SMILES | % inhibition |
| --- | --- |
| O/N=C(\NCc1ccccc1F)c1cccnc1OCC(F)(F)F | -12% |
| O/N=C(\NCc1cc(F)cc(F)c1)c1ccc(Oc2cccc(F)c2)nc1 | 42% |
| CC(NCc1coc(-c2cccc(F)c2)n1)C(C)(C)C (configuration not stated) | 8% |
| CCN(Cc1coc(-c2ccccc2Cl)n1)c1ccc(C)cc1 | -3% |
| CC(C)c1ccc(N/C(=N\O)c2cccnc2OCC(F)(F)F)cc1 | 1% |
| Cc1ccc(/C(=N/O)NCc2ccco2)c(Oc2cc(Cl)ccc2Cl)n1 | 62% |
| CCOc1ccccc1-c1nc(CNCCC2=CCCCC2)co1 | 53% |
| O/N=C(\NC1CCN(Cc2ccccc2)C1)c1cccnc1Oc1ccccc1Cl (configuration not stated) | 2% |
| Oc1ccc(-c2nc(CN3CCc4ccccc4C3)co2)cc1 | 8% |
| Cc1cn(/C(=N\O)c2ccc(Oc3ccc(Cl)cc3)nc2)cn1 | 5% |
| CCC(C)(C)N/C(=N\O)c1ccc(Oc2ccc3oc4ccccc4c3c2)nc1 | 97% |
| CCOc1ccccc1-c1nc(Cn2cc(C)nc2C)co1 | 7% |
| FC(F)(F)c1ccc(-c2nc(CN3CCN(C(c4ccccc4)c4ccccc4)CC3)co2)cc1 | -3% |
| Cc1cc(Oc2nc(C)ccc2/C(N)=N/O)cc(C(C)C)c1 | 55% |
| O/N=C(/c1cccnc1OCc1ccccc1F)N1CCN(c2ccc(F)cc2)CC1 | -19% |
| Cc1ccccc1-c1nc(CNC2CCN(Cc3ccccc3)C2)co1 (configuration not stated) | 30% |
| Cc1cc(C)cc(Oc2ccc(/C(=N/O)N3CCN(C4CCCC4)CC3)cn2)c1 | 0% |
| O/N=C(\NCc1ccccc1F)c1ccc(Oc2ccc(Cl)cc2)nc1 | -6% |
| COc1cc(CNCc2coc(-c3ccccc3Br)n2)cc(OC)c1OC | -33% |
| O/N=C(\NC1CC1)c1cccnc1Oc1ccccc1F | 78% |
| Clc1ccccc1-c1nc(CN2CCCCCCC2)co1 | 14% |
